Results published in PubChem BioAssay (NCATS).
Records with an inconclusive call do not appear. Values without a mark were called inactive. The call rests on the fitted dose curve; in most records, active means well fitted cell-killing curve with a large enough effect; inconclusive means small, poorly fitted or top-dose-only effect, or effect the other way; inactive means no such curve, though single readings can be large or run the other way.

Test: Cell Viability - LYMP2-005 (AID 967)
Settings: LYMP2-005 lymphoblastoid cell viability; series mostly up to 92.2 µM; activity change, negative = viability loss: at the top concentration
From the text: NIH Chemical Genomics Center [NCGC]
NIH Molecular Libraries Screening Centers Network [MLSCN]
National Institutes of Environmental Health Sciences [NIEHS]
National Toxicology Program [NTP]
We have developed a 1536-well cell-based assay for quantitative high throughput screening (qHTS) against a number of cell lines to determine in vitro cytotoxicity of small molecules. This particular assay uses a human lymphoblastoid cell line (LYMP2-005) purchased from Coriell Institute for Medical Research.
NCGC Assay Protocol Summary:
The CellTiter-Glo luminescent cell viability assay (Promega) is a homogeneous method to measure the number of viable cells in culture. The end point readout of this assay is based on quantitation of intracellular ATP, an indicator of metabolic activity, using the luciferase reaction. Luciferase catalyzes the oxidation of beetle Luciferin to oxyluciferin and light in the presence of ATP. The luminescent signal is proportional to amount of ATP present.
Using the CellTiter-Glo luminescent cell viability assay, the amount of cellular ATP was measured in the lymphoblastoid cell line with complete culture medium following compound treatment for 24 hours. The assay was performed in opaque white Kalypsys 1536-well plates. In the screen, tetraoctylammonium bromide was used as positive control. Library compounds were measured for their ability to cause acute toxicity in the cell line, as reflected by a decrease in intracellular ATP levels, in a concentration-dependent manner. […] AC50 values were determined from concentration-response data modeled with the standard Hill equation.
qHTS protocol for CellTiter Glo lymphoblastoid cellular assay
[Step] [Parameter] [Value] [Description]
1. Reagent; 5 uL; 2500 lymphoblastoid cells/well
2. Time; 5 hr; 37 C incubation
4. Controls; 23 nL; Tetraoctylammonium bromide 6.4pM to 92 uM
5. Time; 24 hr; 37 C incubation
6. Reagent; 5 uL; CellTiter Glo reagent
7. Time; 30 min; Room Temperature
8. Detection; Luminescence; Viewlux plate reader
Keywords: cell viability, cytotoxicity, lymphoblastoid cell line, luminescence, NTPHTS, NTPHTS_NCGC, NIEHS, DSSTox, MLSMR, MLSCN, NIH Roadmap, qHTS, NCGC

SMILES | activity change, negative = viability loss
O=C1CCC(=O)O1 | -1.35%
CC(=O)Nc1ccc(N)cc1 | -5.2%
CCN(Cc1ccccc1)c1ccccc1 | -2.08%
O=C(Cl)c1c(Cl)cccc1Cl | 7.33%
Cc1cccc(Br)c1 | 9.74%
CC(C)=CCC/C(C)=C/C=O | 0.813%
CCCCCO | 25.7%
COc1ccccc1[N+](=O)[O-] | 2.5%
Cc1ccc(Br)cc1 | -27.3%
Cc1cc(C)c(N)cc1C | 17.4%
Oc1c(Cl)ccc(Cl)c1Cl | -14.1%
CCCCCCC(=O)O | 13.4%
C=C(C)C(=O)OCC(C)O (stereo not given) | 3.83%
Cc1ccccc1Br | -5.98%
Cc1ccc(Cl)cc1 | -6.77%
Nc1cc([N+](=O)[O-])ccc1C(=O)O | -12.6%
CCCCN(CCO)CCCC | 12.5%
Cc1c(N)cccc1N | 0.18%
Nc1nc(-c2ccccc2)cs1 | -5%
c1ccsc1 | 5.85%

SMILES | activity change, negative = viability loss
O=[N+]([O-])c1cccc(Cl)c1 | -6.88%
C=CC(=O)NC(C)C | 15.5%
CO[Si](CCCNCCC[Si](OC)(OC)OC)(OC)OC | -24.8%
COc1cccc2sc(N)nc12 | 9.85%
Cc1ccccc1C(=O)O | -2.36%
Cc1ccc(C)o1 | 4.24%
CCOc1ccc(NC(C)=O)cc1N | 3.86%
CCC=O | 6.57%
CCCCC(=O)N(C)C | 11.7%
O=C(O)c1cccc(Cl)c1Cl | 12.4%
ICCc1ccccc1 | -5.96%
O=C(O)c1c(Cl)cccc1Cl | 8.57%
CC(O)COC(C)(C)C (stereo not given) | 40.7%
FC(F)(F)c1ccccc1Cl | 19.7%
Cc1cc(C)cc(O)c1 | 3.15%
C[C@@H]1CC2(OC[C@]3(C)O[C@H]23)O[C@H]2C[C@@]3(C)[C@@H]4CC[C@H]5C(C)(C)C(O[C@@H]6OC[C@@H](O)[C@H](O)[C@H]6O)CC[C@@]56C[C@@]46CC[C@]3(C)[C@@H]12 (stereo not given in full) | 3.72%
C1CCOC1 | 3.19%
C=CCCC | 5.74%
CCCCCCCCN | 13.6%
Clc1cc(Cl)cc(Cl)c1 | 9.63%
